Among the data in PubChem BioAssay AID504333 (National Center for Advancing Translational Sciences (NCATS), 2011) are Potency values, retold here.

The whole screen tested about 360,000 compounds, of which about 16,000 (4.4%) were called active. Entries that show only a call come without a potency. Another 9% or so got no clear call; they are omitted. Calls follow the shape of the dose curve; as a rule, active = well fitted inhibition curve with a large enough effect; inconclusive = small, poorly fitted or top-dose-only effect; inactive = no such curve, though single readings can be large or run the other way. The full list was thinned out, with actives kept by preference.
Potency is read from the fitted curve at half-maximal effect.

Bromodomain adjacent to zinc finger domain protein 2B (Homo sapiens), sequence (Q9UIF8 whole entry, looked up, the tested form may be a part): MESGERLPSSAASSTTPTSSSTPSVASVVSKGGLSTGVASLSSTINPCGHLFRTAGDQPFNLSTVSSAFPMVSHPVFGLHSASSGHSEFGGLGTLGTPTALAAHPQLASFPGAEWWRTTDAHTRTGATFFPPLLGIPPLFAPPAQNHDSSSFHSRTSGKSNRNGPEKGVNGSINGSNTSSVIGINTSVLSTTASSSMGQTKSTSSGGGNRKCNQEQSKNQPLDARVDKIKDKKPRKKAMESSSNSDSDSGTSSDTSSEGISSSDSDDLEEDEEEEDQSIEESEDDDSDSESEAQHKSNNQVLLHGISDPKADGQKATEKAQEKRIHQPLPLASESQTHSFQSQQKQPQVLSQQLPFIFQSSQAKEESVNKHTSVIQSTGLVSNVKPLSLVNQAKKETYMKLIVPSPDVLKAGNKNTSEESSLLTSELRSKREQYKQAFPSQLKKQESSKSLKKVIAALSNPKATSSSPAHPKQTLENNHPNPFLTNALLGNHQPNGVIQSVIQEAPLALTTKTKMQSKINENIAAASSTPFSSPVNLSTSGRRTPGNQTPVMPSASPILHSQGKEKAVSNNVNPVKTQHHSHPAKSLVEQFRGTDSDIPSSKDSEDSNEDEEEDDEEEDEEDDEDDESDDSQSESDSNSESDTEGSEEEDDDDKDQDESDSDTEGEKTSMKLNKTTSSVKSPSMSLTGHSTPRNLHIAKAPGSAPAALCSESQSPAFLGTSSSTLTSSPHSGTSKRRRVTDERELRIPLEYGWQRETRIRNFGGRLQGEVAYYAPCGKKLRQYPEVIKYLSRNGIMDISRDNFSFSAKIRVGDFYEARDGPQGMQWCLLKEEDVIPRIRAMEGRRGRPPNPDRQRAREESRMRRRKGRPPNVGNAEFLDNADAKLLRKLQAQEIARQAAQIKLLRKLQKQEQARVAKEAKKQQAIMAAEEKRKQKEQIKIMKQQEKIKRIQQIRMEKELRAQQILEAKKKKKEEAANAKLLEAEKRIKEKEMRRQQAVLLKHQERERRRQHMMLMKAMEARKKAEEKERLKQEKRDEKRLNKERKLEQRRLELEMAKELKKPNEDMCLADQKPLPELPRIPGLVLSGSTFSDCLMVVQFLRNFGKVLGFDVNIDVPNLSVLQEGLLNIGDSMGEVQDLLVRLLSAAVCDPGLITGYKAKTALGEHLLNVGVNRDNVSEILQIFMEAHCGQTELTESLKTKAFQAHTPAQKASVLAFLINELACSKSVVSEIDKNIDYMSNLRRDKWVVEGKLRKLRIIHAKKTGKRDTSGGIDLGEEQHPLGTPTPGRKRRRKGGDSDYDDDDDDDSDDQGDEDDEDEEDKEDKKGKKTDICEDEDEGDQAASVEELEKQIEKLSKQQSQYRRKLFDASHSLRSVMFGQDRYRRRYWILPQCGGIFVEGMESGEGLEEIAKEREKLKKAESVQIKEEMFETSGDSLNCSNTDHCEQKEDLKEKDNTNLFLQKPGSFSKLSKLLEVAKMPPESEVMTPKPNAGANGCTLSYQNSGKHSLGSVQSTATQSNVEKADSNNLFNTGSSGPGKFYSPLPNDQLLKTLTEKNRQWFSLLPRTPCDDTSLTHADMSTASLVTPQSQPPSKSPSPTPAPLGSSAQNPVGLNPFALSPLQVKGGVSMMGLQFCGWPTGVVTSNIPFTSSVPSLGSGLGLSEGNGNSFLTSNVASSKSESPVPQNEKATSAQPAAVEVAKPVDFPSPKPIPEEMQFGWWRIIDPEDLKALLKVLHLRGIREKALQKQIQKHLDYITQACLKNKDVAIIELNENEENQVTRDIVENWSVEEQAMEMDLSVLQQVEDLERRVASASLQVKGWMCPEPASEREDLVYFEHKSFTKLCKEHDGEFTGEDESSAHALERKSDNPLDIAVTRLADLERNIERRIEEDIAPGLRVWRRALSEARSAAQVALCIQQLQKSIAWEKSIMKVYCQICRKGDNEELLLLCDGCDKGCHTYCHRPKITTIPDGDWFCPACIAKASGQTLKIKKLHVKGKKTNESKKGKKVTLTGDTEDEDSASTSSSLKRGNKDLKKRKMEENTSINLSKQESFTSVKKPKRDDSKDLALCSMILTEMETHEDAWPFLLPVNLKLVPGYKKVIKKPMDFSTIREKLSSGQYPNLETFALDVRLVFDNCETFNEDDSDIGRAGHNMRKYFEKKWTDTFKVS

This assay has as its target Bromodomain adjacent to zinc finger domain protein 2B (Homo sapiens) (UniProt Q9UIF8). As to the kind of experiment: qHTS Assay for Inhibitors of BAZ2B. Also: nearly all actives have a fitted effect of over 60% in size. The note with it: AlphaScreen BAZ2B-H3K14Ac peptide displacement; series mostly up to 114 µM. The source says: BAZ2B (bromodomain adjacent to zinc finger domain, 2B) belongs to a family of ubiquitously expressed bromodomain containing proteins, which biological function has not yet been elucidated. […] The interaction of BAZ2B with ISWI mediated by the BAZ1 motif has recently been described. […] The protocol is based on the AlphaScreen (PerkinElmer) displacement assay developed by NCGC [5], but uses the peptide ligand Biot-H3K14Ac, a high affinity binding partner for BAZ2B, in an AlphaScreen format. Although AlphaScreen has significant advantages with its utility in a variety of epigenetic target assays, the primary screening data provided in this deposition should be used with caution due to the prevalence of screening artifacts. The top compound concentration tested was 110uM in this assay, which increases number of actives and potential artifacts. An AlphaScreen counterscreen is highly recommended to be run against any putative actives to eliminate non-specific artifacts. Alternatively, one can use other AlphaScreen assays in PubChem to filter out promiscuous hits. Eberharter, A. et al. ACF1 improves the effectiveness of nucleosome mobilization by ISWI through PHD-histone contacts. The EMBO journal 23, 4029-4039. 2004. PMID: 15457208 [2] Jones, M.H. et al. A novel family of bromodomain genes. Genomics 63, 40-45. 2000. PMID: 10662543 [3] Yasgar, et al. Compound Management for Quantitative High-Throughput Screening. JALA. 2008 Apr;13(2):79-89. PMID: 18496600 [4] Inglese, et al. Quantitative high-throughput screening: a titration-based approach that efficiently identifies biological activities in large chemical libraries. Proc Natl Acad Sci. 1;103(31):11473-8. 2006. PMID: 16864780 [5] Quinn et al. A chemiluminescence-based method for identification of histone lysine methyltransferase inhibitors. Mol Biosyst 6(5): 782-8. 2010. PMID: 20567762 [6] Baell,Holloway. New substructure filters for removal of pan assay interference compounds (PAINS) from screening libraries and for their exclusion in bioassays. J Med Chem. 53(7):2719-40. 2010. PMID: 20131845 NIH Molecular Libraries Probe Production Network [MLPCN] NIH Chemical Genomics Center [NCGC] Structural Genomics Consortium (SGC) NIH Grant: 5U54 MH084681-02
To each well of a 1,536w plate, 2ul of BAZ2B protein (final 50nM) and 1ul biotinylated histone peptide acetylated at Lys14 [b-H3(5-23)K14Ac] (final 50nM) were added in 1x PBS buffer, pH 7.4, containing 0.01% Tween-20, using a nanoliter dispenser. Formation of a protein-peptide complex proceeded at room temperature for 30 min. A Kalypsys pin-tool was employed to transfer 23 nL of library compound solution in DMSO to each well. Following a 30 min incubation of the protein-peptide complex with compounds at room temperature, a mixture of 40 ug/mL each streptavidin-coated donor and nickel chelate acceptor AlphaScreen beads (final 10 ug/mL) were added in a 1ul dispense for a final volume of 4ul. A brief centrifugation followed (1000rpm, 1 min) and were then incubated protected from the light for 20 min at room temperature. Plates were read on an EnVision multilabel plate reader using the 1,536 plate HTS AlphaScreen aperture (excitation time 80 ms, measurement time 240 ms).
(In general: qHTS replaces the single test concentration by a dilution series.)
As to `Cc1ccc(-c2cc(C(F)(F)F)c(C#N)c(SCC(=O)Nc3ccccc3)n2)cc1`, the Potency result was “inactive”.

As to `O=C(NCc1ccccc1)c1ccc2c(c1)nc1n2CCCCC1`, the Potency entry is “inactive”.

With `COc1ccc(Cl)cc1NC(=O)CCS(=O)(=O)c1cc2c(cc1C)NC(=O)CO2`, the Potency entry is “inactive”.

Turning to `COCCn1c(C)cc(C(=O)COC(=O)CNC(=O)c2ccco2)c1C`, the Potency entry is “inactive”.

For the compound `CCN1CCC2(CC1)N=C(c1ccc(F)cc1)C(=S)N2C(=O)c1ccc(C)cc1`, the Potency is 44.7 µM (active).

With `c1ccc(C2=Nc3cccc4cccc(c34)N2)cc1`, the Potency entry was “inactive”.

With `COc1ccc2c(c1OC)C(=O)c1ccccc1C2=O`, the Potency result is “inactive”.

Turning to `COc1ccc(C(=O)/C=C/c2ccc(-c3ccccc3)cc2)cc1CSCC(=O)O`, the Potency entry was “inactive”.

For the compound `Cc1ccsc1CN(C(=O)c1oc2ccc(Br)cc2c1C)C1CCS(=O)(=O)C1` (configuration not stated), the Potency entry is “inactive”.

As for `O=S(=O)(c1ccc(C2CCCCC2)cc1)N1CCN(c2ccc(Cl)c(Cl)c2)CC1`, the Potency entry is “inactive”.

With `COCCCn1c(SCC(=O)Nc2ccccc2)nnc1-c1ccncc1`, the Potency entry is “inactive”.

With `COc1ccc(-c2nc3n(c2Br)CCC3)cc1`, the Potency was 50.1 µM (active).

As for `COC(=O)c1cccc(NC(=O)c2cccc(N3C(=O)CCC3=O)c2)c1`, the Potency result is “inactive”.

Turning to `CSc1ccccc1-c1nnc(NC(=O)c2ccc3c(c2)OCCO3)o1`, the Potency entry was “inactive”.

For `Cc1ccc(Nc2nc(Cl)c(C=O)s2)cc1`, the Potency entry is “inactive”.

Regarding `CC(Nc1ccc(-c2nc(-c3ccco3)no2)cc1[N+](=O)[O-])c1ccccc1` (configuration not stated), the Potency is 79.4 µM (active).

For the compound `CCn1nc(C(=O)Nc2ccc(N3CCOCC3)cc2)c2ccccc2c1=O`, the Potency result was “inactive”.

As for `COc1ccc2c3c(c(=O)oc2c1OCC(=O)C(C)(C)C)CCCC3`, the Potency was 79.4 µM (active).

Take `Cc1cccc(N2CCN(C(=O)c3ccc4c(c3)CCN4S(=O)(=O)c3ccccc3)CC2)c1C`: the Potency result was “inactive”.

`COc1ccc(Cc2nnc(N/N=C/c3ccccc3O)[nH]c2=O)cc1OC`: the Potency is 6.31 µM (active).

For the compound `COc1cc(C(=O)N[C@@H](C)C(=O)NCc2ccco2)cc(OC)c1OC`, the Potency entry was “inactive”.

On to `COc1ccc(-c2cc(C(=O)NCc3cc(OC)c(OC)c(OC)c3)[nH]n2)cc1`, for which the Potency entry is “inactive”.

For the compound `Cc1ccc(Cl)cc1N1CCN(C(=O)c2cnc3c(-c4ccc(F)cc4)c(C)nn3c2C)CC1`, the Potency entry was “inactive”.

For `COc1cc(OC)cc(C(=O)Nc2c(C(=O)Nc3ccc(F)cc3)oc3ccccc23)c1`, the Potency entry is “inactive”.

As for `Cc1nn(C(C)C(=O)NCCc2ccccc2)c(=O)c2c1sc1ccccc12` (configuration not stated), the Potency entry was “inactive”.

In the case of `CCCN(CCC)CCCNC(=O)Cn1ncc2c3ccccc3n(Cc3ccccc3)c2c1=O`, the Potency entry is “inactive”.

Turning to `CN1C(=O)c2ccccc2Sc2ccc(NC(=O)Cc3ccc(Cl)cc3)cc21`, the Potency entry is “inactive”.

As to `O=C(Nc1ccc(NC(=O)c2ccccc2F)cc1)c1ccccc1F`, the Potency entry was “inactive”.

`Cc1c(CCC(=O)N[C@@H](CC(C)C)C(=O)O)c(=O)oc2c(C)c3oc4c(c3cc12)CCCC4`: the Potency entry was “inactive”.

As to `CC1CC(C)CN(CC(=O)Nc2ccc(S(N)(=O)=O)cc2)C1` (configuration not stated), the Potency entry was “inactive”.

As for `CN1C(=O)C(CC(N)=O)N(NC(=O)c2ccc(Cl)cc2)C1=S` (configuration not stated), the Potency result is “inactive”.

For `CN(C)c1ccc(C(CNS(=O)(=O)c2cc(F)ccc2F)N2CCOCC2)cc1` (configuration not stated), the Potency entry was “inactive”.

For the compound `Cc1ccc(Cl)cc1N(C)C(=O)Cn1nc(Cc2cccnc2)c2ccccc2c1=O`, the Potency result is “inactive”.

`C(=N\Nc1ccc2ccccc2n1)/c1ccc2c(c1)OCO2`: the Potency is 50.1 µM (active).

In the case of `Cc1c(CNC(C)c2ccccc2)c(C(=O)O)c(C)n1Cc1c(F)cccc1Cl` (configuration not stated), the Potency result was “inactive”.

In the case of `COc1ccccc1CNC(=O)C(Cc1ccccc1)NS(=O)(=O)c1ccc2c(c1)oc(=O)n2C` (configuration not stated), the Potency result is “inactive”.

Turning to `CC(=O)N1CCCc2cc(S(=O)(=O)N3CCC(C(=O)NCc4ccc(F)cc4)CC3)ccc21`, the Potency result is “inactive”.

Regarding `COc1cc(OC)cc(C(=O)NCCSCc2ccco2)c1`, the Potency result is “inactive”.

Regarding `O=C(CCS(=O)(=O)c1ccc2c(c1)NC(=O)CO2)Nc1cccc(C(F)(F)F)c1`, the Potency entry was “inactive”.

Turning to `O=C(NCCC1=CCCCC1)c1ccc2c(c1)N(Cc1ccccc1F)C(=O)c1ccccc1S2(=O)=O`, the Potency entry was “inactive”.

As for `O=S(=O)(O)Oc1c[nH]c2ccccc12`, the Potency was 44.7 µM (active).

Take `CCOC(=O)N1CCc2c(sc3c2C(=O)NC(c2ccccc2F)N3)C1` (configuration not stated): the Potency entry is “inactive”.

For the compound `CC(=O)Nc1cccc(-c2csc(Nc3cccc(C)n3)n2)c1`, the Potency entry is “inactive”.

Take `COc1ccc(Cl)cc1NC(=O)CN(C)Cc1ccc(OC)c(OC)c1`: the Potency was 20 µM (active).

Take `O=C(c1cccc([N+](=O)[O-])c1)N1CCN(Cc2ccccc2)CC1`: the Potency entry is “inactive”.

Turning to `Cc1c(Cl)cccc1NC(=O)CCS(=O)(=O)c1ccc2c(c1)oc(=O)n2C`, the Potency result is “inactive”.

On to `COc1ccc(NS(=O)(=O)c2cc3c4c(c2)CC(=O)N4CCC3)cc1Cl`, for which the Potency result was “inactive”.

As to `O=C(CN1CCCCCC1)NCCN1C(=O)S/C(=C\c2ccccc2Cl)C1=O`, the Potency entry was “inactive”.

For `CCN(C(=O)c1sc2cc(OC)ccc2c1Cl)c1ccccc1`, the Potency entry is “inactive”.

Turning to `O=c1n(Cc2cccc(C(F)(F)F)c2)c2ccccc2c2nc(-c3ccccc3)nn12`, the Potency result is “inactive”.

Consider `CN(C)CCCN(C(=O)c1ccc(S(=O)(=O)N2CCCc3ccccc32)cc1)c1nc2ccc(F)cc2s1`, for which the Potency is 28.2 µM (active).

As to `CC(C)c1ccc(Nc2ncccc2C#N)cc1`, the Potency result is “inactive”.
